# Experimental data reported in ChEMBL document CHEMBL1961873, “Compounds: GSK PKIS; Assays: Nanosyn kinase panel” (2012).
# Target: Serine/threonine-protein kinase PAK 3 (Homo sapiens) (UniProt O75914);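 also: reported percentage is a mean inhibition value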
# Conditions: at 1 µM
# Serine/threonine-protein kinase PAK 3 (Homo sapiens), sequence (O75914 whole entry, looked up): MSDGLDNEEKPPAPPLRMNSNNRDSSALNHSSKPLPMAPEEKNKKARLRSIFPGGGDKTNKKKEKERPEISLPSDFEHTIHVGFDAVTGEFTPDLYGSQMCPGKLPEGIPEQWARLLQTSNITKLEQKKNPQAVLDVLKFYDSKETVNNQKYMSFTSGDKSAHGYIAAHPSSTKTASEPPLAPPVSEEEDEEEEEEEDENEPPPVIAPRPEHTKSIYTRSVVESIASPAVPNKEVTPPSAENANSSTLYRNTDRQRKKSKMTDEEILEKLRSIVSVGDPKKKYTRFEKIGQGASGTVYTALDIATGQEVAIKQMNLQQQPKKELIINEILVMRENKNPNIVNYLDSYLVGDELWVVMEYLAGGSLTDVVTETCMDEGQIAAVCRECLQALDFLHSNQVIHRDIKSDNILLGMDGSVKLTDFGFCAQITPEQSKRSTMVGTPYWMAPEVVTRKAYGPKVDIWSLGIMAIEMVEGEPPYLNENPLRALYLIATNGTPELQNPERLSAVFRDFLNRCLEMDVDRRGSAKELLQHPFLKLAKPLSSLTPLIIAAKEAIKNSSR
row,Structure (SMILES),inhibition [%]
1,CN1CCC(n2cnc(-c3ccc(F)cc3)c2-c2ccnc(N)n2)CC1,1.43
2,NC(=O)c1sc(-n2cnc3ccc(C(F)(F)F)cc32)cc1OCc1ccccc1Br,3.48
3,CN(C)CCOc1ccc(-c2nc(-c3ccncc3)c(-c3ccc4c(c3)CC/C4=N\O)[nH]2)cc1,4.82
4,CCCN(CCS(C)(=O)=O)Cc1ccc(-c2ccc3ncnc(Nc4ccc(OCc5cccc(F)c5)c(Cl)c4)c3c2)o1,2.05
5,CCc1nn2ncccc2c1-c1ccnc(NC2CC2)n1,3.37
6,CCNC(=O)O[C@H]1CN[C@H](C#Cc2cc3ncnc(Nc4ccc(OCc5cccc(F)c5)c(Cl)c4)c3s2)C1,3.15
7,CNC(=O)c1cccc(C#Cc2cncnc2Nc2ccc(OCc3cccc(F)c3)c(Cl)c2)c1,0.51
8,CCN1CCC(CC(=O)Nc2n[nH]c3nnc(-c4cccc(F)c4F)cc23)CC1,1.02
9,c1cc(-c2cnn3nc(N4CCOCC4)ccc23)nc(NC2CC2)n1,4.93
10,CS(=O)(=O)CCNCc1coc(-c2ccc3ncnc(Nc4ccc(OCc5ccccc5)cc4)c3c2)c1,3.31
11,COc1ccc(-c2cc3c(N)ncnc3o2)cc1,-1.01
12,N#Cc1c(NC(=O)CN2CCOCC2)sc2c1CCCC2,4.91
13,Clc1ccc(-c2nn3ncccc3c2-c2ccnc(Nc3ccccc3)n2)cc1,0.87
14,COc1cc(/C=N/Nc2ncnc3[nH]ncc23)ccc1O,4.44
15,CC(C)(CO)CNC(=O)c1ccc2c(c1)/C(=N/Nc1ccc(S(N)(=O)=O)cc1)C(=O)N2,0.96
16,Cc1ccc(O)cc1Nc1ccnc2cc(-c3ccccn3)ccc12,5
17,Fc1ccc(-c2nn3ccccc3c2-c2ccncc2)cc1,1.75

row,Structure (SMILES),inhibition [%]
1,c1ccc(-c2nc3n(c2-c2ccc4c(c2)OCO4)CCC3)nc1,2.08
2,N#Cc1c(NC(=O)c2ccc(F)cc2)sc2c1CCCC2,1.26
3,COc1cc(N2CCN(C(C)C)CC2)ccc1Nc1nc(Nc2ccc(F)cc2C(N)=O)c2cc[nH]c2n1,6.18
4,COc1cc2c(cc1Nc1nc(Nc3ccsc3C(N)=O)c3cc[nH]c3n1)N(C(=O)CN(C)C)CCC2(C)C,5.85
5,O=S(=O)(CCNCc1ccc(-c2ccc3ncnc(Nc4ccc(OCc5cccc(F)c5)c(Cl)c4)c3c2)o1)c1ccccc1,5.75
6,CCOc1ccc2c(-c3ccnc(Nc4cccc(C(F)(F)F)c4)n3)cnn2n1,2.39
7,Cc1ccc2c(-c3ccnc(Nc4ccccc4)n3)c(-c3ccc(F)cc3)nn2n1,4.22
8,CNC(=O)c1cc(-c2ccc(F)cc2)cc(-c2ccc(S(=O)(=O)N3CCCC3)cc2)c1N,5.29
9,CCn1cc(-c2ccnc3[nH]ccc23)c(-c2cccc(NC(=O)Nc3ccc(OCc4ccccc4)cc3)c2)n1,1.28
10,COc1cc(Nc2nccc(Nc3ccc4c(C)n[nH]c4c3)n2)cc(OC)c1OC,5.23
11,CCn1c(-c2nonc2N)nc2c(C#CC(C)(C)O)nc(OC[C@H](N)c3ccccc3)cc21,4.83
12,c1ccc(COc2ccc(Nc3ncnc4ccc(-c5ccco5)cc34)cc2)cc1,1.49
13,Nc1ncc(-c2cccc(S(N)(=O)=O)c2)c2scc(-c3ccc(F)c(Cl)c3)c12,3.51
14,CS(=O)(=O)CCNCc1ccc(-c2ccc3ncnc(Nc4ccc(OCc5ccccc5)c(C(F)(F)F)c4)c3c2)o1,4.14
15,CCN(CC)S(=O)(=O)c1ccc(OC)c(Nc2ncc(-c3ccccc3)o2)c1,1.76
16,NS(=O)(=O)c1ccc(N/N=C2\C(=O)Nc3ccc4ncccc4c32)cc1,3.77
17,COC(=O)Nc1nc2ccc(Oc3ccc(NC(=O)Nc4cccc(Cl)c4)cc3)cc2[nH]1,2.18

# Target: Serine/threonine-protein kinase PAK 5 (Homo sapiens) (UniProt Q9P286);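 also: values are mean percent inhibition of PAK5 from a kinase inhibitor set screen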
# Sequence (Q9P286 whole entry, looked up): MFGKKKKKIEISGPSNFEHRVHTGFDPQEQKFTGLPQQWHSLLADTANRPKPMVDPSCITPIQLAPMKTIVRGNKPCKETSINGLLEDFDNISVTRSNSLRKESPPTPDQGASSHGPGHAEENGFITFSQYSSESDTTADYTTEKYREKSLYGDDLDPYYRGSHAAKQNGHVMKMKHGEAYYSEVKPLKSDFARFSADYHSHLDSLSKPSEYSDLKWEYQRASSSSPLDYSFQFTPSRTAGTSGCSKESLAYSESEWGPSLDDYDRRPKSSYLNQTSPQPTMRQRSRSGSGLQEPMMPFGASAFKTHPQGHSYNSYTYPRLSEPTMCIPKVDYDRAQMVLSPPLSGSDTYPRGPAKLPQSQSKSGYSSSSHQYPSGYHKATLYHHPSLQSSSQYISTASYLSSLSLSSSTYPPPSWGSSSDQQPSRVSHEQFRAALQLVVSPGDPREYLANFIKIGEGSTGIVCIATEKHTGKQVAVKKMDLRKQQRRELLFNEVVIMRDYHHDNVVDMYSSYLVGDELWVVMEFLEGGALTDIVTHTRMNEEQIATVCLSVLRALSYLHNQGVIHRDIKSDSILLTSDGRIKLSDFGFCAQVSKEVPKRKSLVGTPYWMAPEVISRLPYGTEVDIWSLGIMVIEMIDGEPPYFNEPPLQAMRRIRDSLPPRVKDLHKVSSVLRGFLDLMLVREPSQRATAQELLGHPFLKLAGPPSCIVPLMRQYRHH
# Conditions: at 0.1 µM
row,Structure (SMILES),inhibition [%]
1,CN1CCC(n2cnc(-c3ccc(F)cc3)c2-c2ccnc(N)n2)CC1,-5.17
2,NC(=O)c1sc(-n2cnc3ccc(C(F)(F)F)cc32)cc1OCc1ccccc1Br,1.98
3,CN(C)CCOc1ccc(-c2nc(-c3ccncc3)c(-c3ccc4c(c3)CC/C4=N\O)[nH]2)cc1,7.4
4,CCCN(CCS(C)(=O)=O)Cc1ccc(-c2ccc3ncnc(Nc4ccc(OCc5cccc(F)c5)c(Cl)c4)c3c2)o1,3.25
5,CCc1nn2ncccc2c1-c1ccnc(NC2CC2)n1,-2.62
6,CCNC(=O)O[C@H]1CN[C@H](C#Cc2cc3ncnc(Nc4ccc(OCc5cccc(F)c5)c(Cl)c4)c3s2)C1,5.88
7,CNC(=O)c1cccc(C#Cc2cncnc2Nc2ccc(OCc3cccc(F)c3)c(Cl)c2)c1,7.61
8,CCN1CCC(CC(=O)Nc2n[nH]c3nnc(-c4cccc(F)c4F)cc23)CC1,2
9,c1cc(-c2cnn3nc(N4CCOCC4)ccc23)nc(NC2CC2)n1,6.57
10,CS(=O)(=O)CCNCc1coc(-c2ccc3ncnc(Nc4ccc(OCc5ccccc5)cc4)c3c2)c1,3.59
11,COc1ccc(-c2cc3c(N)ncnc3o2)cc1,-1.3
12,N#Cc1c(NC(=O)CN2CCOCC2)sc2c1CCCC2,2.38
13,Clc1ccc(-c2nn3ncccc3c2-c2ccnc(Nc3ccccc3)n2)cc1,7.85
14,COc1cc(/C=N/Nc2ncnc3[nH]ncc23)ccc1O,10.5
15,CC(C)(CO)CNC(=O)c1ccc2c(c1)/C(=N/Nc1ccc(S(N)(=O)=O)cc1)C(=O)N2,-0.42
16,Cc1ccc(O)cc1Nc1ccnc2cc(-c3ccccn3)ccc12,3.23
17,Fc1ccc(-c2nn3ccccc3c2-c2ccncc2)cc1,-0.38

row,Structure (SMILES),inhibition [%]
1,c1ccc(-c2nc3n(c2-c2ccc4c(c2)OCO4)CCC3)nc1,3.16
2,N#Cc1c(NC(=O)c2ccc(F)cc2)sc2c1CCCC2,-0.93
3,COc1cc(N2CCN(C(C)C)CC2)ccc1Nc1nc(Nc2ccc(F)cc2C(N)=O)c2cc[nH]c2n1,8.18
4,COc1cc2c(cc1Nc1nc(Nc3ccsc3C(N)=O)c3cc[nH]c3n1)N(C(=O)CN(C)C)CCC2(C)C,-2.38
5,O=S(=O)(CCNCc1ccc(-c2ccc3ncnc(Nc4ccc(OCc5cccc(F)c5)c(Cl)c4)c3c2)o1)c1ccccc1,4.32
6,CCOc1ccc2c(-c3ccnc(Nc4cccc(C(F)(F)F)c4)n3)cnn2n1,0.65
7,Cc1ccc2c(-c3ccnc(Nc4ccccc4)n3)c(-c3ccc(F)cc3)nn2n1,8.15
8,CNC(=O)c1cc(-c2ccc(F)cc2)cc(-c2ccc(S(=O)(=O)N3CCCC3)cc2)c1N,2.26
9,CCn1cc(-c2ccnc3[nH]ccc23)c(-c2cccc(NC(=O)Nc3ccc(OCc4ccccc4)cc3)c2)n1,-1.74
10,COc1cc(Nc2nccc(Nc3ccc4c(C)n[nH]c4c3)n2)cc(OC)c1OC,1.57
11,CCn1c(-c2nonc2N)nc2c(C#CC(C)(C)O)nc(OC[C@H](N)c3ccccc3)cc21,37.3
12,c1ccc(COc2ccc(Nc3ncnc4ccc(-c5ccco5)cc34)cc2)cc1,-1.27
13,Nc1ncc(-c2cccc(S(N)(=O)=O)c2)c2scc(-c3ccc(F)c(Cl)c3)c12,4.11
14,CS(=O)(=O)CCNCc1ccc(-c2ccc3ncnc(Nc4ccc(OCc5ccccc5)c(C(F)(F)F)c4)c3c2)o1,1.91
15,CCN(CC)S(=O)(=O)c1ccc(OC)c(Nc2ncc(-c3ccccc3)o2)c1,8.61
16,NS(=O)(=O)c1ccc(N/N=C2\C(=O)Nc3ccc4ncccc4c32)cc1,-1.93
17,COC(=O)Nc1nc2ccc(Oc3ccc(NC(=O)Nc4cccc(Cl)c4)cc3)cc2[nH]1,2.63
